Where “and” joins values, the source holds several entries; their conditions need not be identical. Equal entries are not always repeated.
How the values were obtained:
[1] = biological target: Fibroblast growth factor receptor 4 (Homo sapiens) (UniProt P22455); conditions: at 1 µM;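 note: reported figure is the averaged percent inhibition of FGFR4, from the GSK PKIS kinase screening panel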
[2] = biological target: Tyrosine-protein kinase Fgr (Homo sapiens) (UniProt P09769); conditions: at 0.1 µM
[3] = biological target: Tyrosine-protein kinase Fgr (Homo sapiens) (UniProt P09769); conditions: at 1 µM
[4] = biological target: Vascular endothelial growth factor receptor 1 (Homo sapiens) (UniProt P17948); conditions: at 0.1 µM
[5] = biological target: Vascular endothelial growth factor receptor 1 (Homo sapiens) (UniProt P17948); conditions: at 1 µM
[6] = biological target: Receptor-type tyrosine-protein kinase FLT3 (Homo sapiens) (UniProt P36888); conditions: at 0.1 µM
[7] = biological target: Receptor-type tyrosine-protein kinase FLT3 (Homo sapiens) (UniProt P36888); conditions: at 1 µM
[8] = test system: T1, Receptor-type tyrosine-protein kinase FLT3 (Homo sapiens), P36888 [D835Y]; conditions: at 0.1 µM
T1 sequence (whole entry): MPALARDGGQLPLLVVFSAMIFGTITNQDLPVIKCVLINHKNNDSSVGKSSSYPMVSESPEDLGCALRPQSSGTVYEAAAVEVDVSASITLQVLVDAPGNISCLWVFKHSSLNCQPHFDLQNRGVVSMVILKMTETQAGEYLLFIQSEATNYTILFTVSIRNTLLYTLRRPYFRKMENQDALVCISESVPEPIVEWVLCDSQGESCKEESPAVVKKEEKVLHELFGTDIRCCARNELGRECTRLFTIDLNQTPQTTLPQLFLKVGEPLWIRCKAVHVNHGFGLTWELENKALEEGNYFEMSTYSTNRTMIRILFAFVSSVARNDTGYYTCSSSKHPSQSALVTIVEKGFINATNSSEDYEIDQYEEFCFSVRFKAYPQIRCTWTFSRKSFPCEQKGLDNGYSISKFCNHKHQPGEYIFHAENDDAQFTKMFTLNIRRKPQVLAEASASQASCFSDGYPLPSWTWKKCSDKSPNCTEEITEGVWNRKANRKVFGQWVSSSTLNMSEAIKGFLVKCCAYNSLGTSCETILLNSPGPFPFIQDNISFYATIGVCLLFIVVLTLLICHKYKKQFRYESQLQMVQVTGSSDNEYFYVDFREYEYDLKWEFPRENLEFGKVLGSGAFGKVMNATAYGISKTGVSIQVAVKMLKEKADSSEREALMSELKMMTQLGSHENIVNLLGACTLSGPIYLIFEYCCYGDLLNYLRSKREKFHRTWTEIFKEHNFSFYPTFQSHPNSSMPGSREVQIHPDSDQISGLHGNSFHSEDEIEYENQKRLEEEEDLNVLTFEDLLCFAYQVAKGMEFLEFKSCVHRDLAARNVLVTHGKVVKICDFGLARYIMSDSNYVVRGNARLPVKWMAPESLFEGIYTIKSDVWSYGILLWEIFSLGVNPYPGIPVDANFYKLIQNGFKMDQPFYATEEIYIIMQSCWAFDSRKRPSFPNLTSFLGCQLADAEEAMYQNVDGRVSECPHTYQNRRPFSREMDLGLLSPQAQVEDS

[9] = biological target: Non-receptor tyrosine-protein kinase TYK2 (Homo sapiens) (UniProt P29597); conditions: at 1 µM;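 note: values are mean percent inhibition of TYK2 kinase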
Non-receptor tyrosine-protein kinase TYK2 (Homo sapiens), sequence (P29597 whole entry): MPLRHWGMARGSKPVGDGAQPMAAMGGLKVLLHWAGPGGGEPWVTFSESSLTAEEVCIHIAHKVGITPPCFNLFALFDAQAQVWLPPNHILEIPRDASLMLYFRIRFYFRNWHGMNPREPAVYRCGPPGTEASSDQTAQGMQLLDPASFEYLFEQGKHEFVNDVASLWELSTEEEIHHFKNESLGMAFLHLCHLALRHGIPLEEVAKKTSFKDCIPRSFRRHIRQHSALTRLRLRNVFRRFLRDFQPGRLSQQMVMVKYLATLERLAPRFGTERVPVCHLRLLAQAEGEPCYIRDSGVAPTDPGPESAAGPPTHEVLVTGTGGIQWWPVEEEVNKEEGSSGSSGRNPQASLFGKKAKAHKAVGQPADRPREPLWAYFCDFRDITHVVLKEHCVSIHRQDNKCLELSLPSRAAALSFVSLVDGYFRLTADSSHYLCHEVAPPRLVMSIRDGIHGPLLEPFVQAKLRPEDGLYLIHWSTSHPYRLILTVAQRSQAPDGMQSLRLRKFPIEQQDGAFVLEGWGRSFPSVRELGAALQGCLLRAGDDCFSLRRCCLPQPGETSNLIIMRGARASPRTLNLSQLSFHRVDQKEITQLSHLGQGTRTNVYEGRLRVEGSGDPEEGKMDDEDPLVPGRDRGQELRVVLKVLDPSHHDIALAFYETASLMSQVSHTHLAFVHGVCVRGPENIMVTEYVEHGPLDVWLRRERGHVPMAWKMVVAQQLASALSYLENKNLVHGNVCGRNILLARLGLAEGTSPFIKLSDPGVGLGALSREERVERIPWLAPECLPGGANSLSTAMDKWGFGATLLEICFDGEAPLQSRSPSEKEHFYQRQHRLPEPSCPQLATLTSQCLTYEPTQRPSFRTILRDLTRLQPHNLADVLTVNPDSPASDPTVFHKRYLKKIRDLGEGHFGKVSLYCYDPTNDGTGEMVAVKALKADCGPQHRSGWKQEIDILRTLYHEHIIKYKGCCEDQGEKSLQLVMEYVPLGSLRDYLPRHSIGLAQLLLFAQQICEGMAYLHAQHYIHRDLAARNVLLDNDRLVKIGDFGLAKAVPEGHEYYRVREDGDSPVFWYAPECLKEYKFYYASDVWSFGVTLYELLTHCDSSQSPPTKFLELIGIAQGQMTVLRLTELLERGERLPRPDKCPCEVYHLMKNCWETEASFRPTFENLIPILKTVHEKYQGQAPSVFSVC

[10] = biological target: T2, Tyrosine-protein kinase receptor TYRO3 (Homo sapiens) (UniProt Q06418); conditions: at 0.1 µM
T2 sequence (whole entry): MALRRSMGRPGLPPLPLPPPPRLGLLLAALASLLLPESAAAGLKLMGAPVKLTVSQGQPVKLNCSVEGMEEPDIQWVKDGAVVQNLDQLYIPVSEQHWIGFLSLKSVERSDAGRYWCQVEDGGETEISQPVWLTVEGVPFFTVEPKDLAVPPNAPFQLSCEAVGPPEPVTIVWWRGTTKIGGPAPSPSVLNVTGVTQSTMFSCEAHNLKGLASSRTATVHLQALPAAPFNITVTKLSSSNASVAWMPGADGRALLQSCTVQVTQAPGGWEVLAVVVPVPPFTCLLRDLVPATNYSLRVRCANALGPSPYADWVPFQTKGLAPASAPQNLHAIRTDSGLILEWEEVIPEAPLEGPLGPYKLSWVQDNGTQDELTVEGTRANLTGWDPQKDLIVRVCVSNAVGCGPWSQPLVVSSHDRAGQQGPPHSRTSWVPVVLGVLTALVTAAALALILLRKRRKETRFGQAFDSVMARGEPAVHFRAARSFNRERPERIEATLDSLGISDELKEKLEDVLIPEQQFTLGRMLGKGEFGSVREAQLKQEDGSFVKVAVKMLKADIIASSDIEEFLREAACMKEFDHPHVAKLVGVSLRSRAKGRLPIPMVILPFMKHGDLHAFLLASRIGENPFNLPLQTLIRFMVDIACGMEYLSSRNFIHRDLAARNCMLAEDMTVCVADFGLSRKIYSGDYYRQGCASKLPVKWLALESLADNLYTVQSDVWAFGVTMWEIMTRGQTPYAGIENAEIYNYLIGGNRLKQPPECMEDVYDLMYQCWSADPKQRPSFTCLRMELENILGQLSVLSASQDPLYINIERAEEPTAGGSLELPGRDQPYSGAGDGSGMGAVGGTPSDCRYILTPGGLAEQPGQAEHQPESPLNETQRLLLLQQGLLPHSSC

[11] = biological target: T2, Tyrosine-protein kinase receptor TYRO3 (Homo sapiens); conditions: at 1 µM
[12] = biological target: Tyrosine-protein kinase Yes (Homo sapiens) (UniProt P07947); conditions: at 0.1 µM
Tyrosine-protein kinase Yes (Homo sapiens), sequence (P07947 2-543 limits assumed): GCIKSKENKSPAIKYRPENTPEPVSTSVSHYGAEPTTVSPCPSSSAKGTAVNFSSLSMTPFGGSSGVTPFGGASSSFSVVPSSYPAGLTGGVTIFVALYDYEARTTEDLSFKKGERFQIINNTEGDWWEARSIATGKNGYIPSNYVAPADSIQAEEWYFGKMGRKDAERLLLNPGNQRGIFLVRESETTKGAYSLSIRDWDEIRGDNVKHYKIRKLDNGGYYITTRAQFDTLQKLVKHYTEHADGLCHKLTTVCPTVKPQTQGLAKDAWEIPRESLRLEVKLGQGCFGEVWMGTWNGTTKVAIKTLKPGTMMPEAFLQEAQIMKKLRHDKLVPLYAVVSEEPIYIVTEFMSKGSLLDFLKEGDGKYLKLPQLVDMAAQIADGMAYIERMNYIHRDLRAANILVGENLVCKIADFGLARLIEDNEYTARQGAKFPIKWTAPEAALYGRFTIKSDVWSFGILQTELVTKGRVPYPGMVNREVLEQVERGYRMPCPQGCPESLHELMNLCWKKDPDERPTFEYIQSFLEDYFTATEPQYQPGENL

[13] = biological target: Tyrosine-protein kinase Yes (Homo sapiens) (UniProt P07947); conditions: at 1 µM
[14] = biological target: T3, Tyrosine-protein kinase ZAP-70 (Homo sapiens) (UniProt P43403); conditions: at 0.1 µM
T3 sequence (whole entry): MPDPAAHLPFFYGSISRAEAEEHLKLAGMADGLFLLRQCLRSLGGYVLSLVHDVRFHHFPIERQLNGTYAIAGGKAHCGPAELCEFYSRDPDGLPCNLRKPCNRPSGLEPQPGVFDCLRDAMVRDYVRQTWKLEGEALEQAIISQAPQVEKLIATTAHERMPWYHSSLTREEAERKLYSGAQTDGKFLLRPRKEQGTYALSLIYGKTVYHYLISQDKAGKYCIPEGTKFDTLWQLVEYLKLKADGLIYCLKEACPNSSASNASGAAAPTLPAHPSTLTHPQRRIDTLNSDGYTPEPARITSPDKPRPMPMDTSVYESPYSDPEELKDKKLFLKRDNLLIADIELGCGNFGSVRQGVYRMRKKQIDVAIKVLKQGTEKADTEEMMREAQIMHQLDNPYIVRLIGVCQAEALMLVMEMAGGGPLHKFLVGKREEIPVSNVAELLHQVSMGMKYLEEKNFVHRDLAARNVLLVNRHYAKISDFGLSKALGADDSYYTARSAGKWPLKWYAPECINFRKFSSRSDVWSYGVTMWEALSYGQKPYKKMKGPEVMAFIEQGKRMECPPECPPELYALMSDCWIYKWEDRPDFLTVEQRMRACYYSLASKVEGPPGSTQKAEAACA

[15] = biological target: T3, Tyrosine-protein kinase ZAP-70 (Homo sapiens); conditions: at 1 µM
[16] = biological target: Serine/threonine-protein kinase B-raf (Homo sapiens) (UniProt P15056); conditions: at 0.1 µM
Serine/threonine-protein kinase B-raf (Homo sapiens), sequence (P15056 whole entry): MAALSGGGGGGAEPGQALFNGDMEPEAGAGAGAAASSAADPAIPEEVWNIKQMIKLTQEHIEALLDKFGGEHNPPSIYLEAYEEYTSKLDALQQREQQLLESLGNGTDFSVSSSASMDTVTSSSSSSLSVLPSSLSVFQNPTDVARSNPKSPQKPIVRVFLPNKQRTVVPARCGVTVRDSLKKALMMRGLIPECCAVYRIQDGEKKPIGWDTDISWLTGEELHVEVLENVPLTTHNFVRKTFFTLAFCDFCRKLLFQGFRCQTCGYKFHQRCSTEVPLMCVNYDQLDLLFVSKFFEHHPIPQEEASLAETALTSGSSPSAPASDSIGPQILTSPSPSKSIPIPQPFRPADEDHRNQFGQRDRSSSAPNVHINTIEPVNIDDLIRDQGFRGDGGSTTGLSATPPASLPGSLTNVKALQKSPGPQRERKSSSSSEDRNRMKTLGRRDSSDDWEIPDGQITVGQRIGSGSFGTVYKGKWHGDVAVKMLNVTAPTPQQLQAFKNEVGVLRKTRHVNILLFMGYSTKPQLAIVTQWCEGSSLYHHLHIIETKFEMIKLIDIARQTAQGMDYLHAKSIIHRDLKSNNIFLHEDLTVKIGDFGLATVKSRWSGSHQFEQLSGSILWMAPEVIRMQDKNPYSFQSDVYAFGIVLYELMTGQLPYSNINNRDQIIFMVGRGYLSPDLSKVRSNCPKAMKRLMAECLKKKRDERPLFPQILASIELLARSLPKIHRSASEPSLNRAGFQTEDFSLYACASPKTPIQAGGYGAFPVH

[17] = biological target: Serine/threonine-protein kinase B-raf (Homo sapiens) (UniProt P15056); conditions: at 1 µM
[18] = test system: Serine/threonine-protein kinase B-raf (Homo sapiens), P15056 [V600E]; conditions: at 0.1 µM
Serine/threonine-protein kinase B-raf (Homo sapiens), P15056 [V600E], sequence (P15056 whole entry V600E): as the sequence (P15056 whole entry) above, with V600E counted along it

[19] = test system: Serine/threonine-protein kinase B-raf (Homo sapiens), P15056 [V600E]; conditions: at 1 µM
[20] = biological target: RAF proto-oncogene serine/threonine-protein kinase (Homo sapiens) (UniProt P04049); conditions: at 0.1 µM;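 note: values are mean CRAF kinase inhibition from profiling of the GSK Published Kinase Inhibitor Set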
RAF proto-oncogene serine/threonine-protein kinase (Homo sapiens), sequence (P04049 whole entry): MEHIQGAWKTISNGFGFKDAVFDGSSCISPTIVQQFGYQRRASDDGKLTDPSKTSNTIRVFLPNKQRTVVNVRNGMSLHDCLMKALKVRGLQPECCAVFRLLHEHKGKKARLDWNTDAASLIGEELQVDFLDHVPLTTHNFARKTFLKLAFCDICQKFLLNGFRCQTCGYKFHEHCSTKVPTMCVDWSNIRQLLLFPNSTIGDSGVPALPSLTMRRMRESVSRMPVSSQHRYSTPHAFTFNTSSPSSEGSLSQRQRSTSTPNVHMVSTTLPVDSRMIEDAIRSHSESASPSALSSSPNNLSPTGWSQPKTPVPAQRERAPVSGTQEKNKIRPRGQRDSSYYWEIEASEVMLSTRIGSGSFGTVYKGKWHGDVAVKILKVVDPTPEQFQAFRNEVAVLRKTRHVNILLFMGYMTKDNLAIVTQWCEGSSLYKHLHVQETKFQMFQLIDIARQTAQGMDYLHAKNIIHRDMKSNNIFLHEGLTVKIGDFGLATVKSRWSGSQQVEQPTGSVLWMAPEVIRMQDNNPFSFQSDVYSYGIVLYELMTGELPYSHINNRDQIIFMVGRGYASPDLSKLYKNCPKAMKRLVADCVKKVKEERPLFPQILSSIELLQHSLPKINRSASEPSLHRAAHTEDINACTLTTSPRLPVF

Tyrosine-protein kinase Fgr (Homo sapiens), sequence (P09769 2-529 limits assumed): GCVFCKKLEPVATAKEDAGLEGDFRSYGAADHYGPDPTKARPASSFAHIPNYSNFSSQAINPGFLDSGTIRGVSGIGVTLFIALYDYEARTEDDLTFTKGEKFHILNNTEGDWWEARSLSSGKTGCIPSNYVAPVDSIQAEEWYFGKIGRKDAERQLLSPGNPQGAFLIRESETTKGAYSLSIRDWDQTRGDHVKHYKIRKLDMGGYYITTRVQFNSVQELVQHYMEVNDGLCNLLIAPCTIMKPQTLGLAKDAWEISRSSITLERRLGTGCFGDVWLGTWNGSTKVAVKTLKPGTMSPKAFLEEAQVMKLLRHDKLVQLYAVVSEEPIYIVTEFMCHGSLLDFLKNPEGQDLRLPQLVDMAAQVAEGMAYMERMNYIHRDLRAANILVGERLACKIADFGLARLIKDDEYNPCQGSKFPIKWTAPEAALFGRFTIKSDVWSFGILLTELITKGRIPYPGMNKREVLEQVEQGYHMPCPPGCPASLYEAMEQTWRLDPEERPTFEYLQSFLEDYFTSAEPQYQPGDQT
Fibroblast growth factor receptor 4 (Homo sapiens), sequence (P22455 22-802 limits assumed): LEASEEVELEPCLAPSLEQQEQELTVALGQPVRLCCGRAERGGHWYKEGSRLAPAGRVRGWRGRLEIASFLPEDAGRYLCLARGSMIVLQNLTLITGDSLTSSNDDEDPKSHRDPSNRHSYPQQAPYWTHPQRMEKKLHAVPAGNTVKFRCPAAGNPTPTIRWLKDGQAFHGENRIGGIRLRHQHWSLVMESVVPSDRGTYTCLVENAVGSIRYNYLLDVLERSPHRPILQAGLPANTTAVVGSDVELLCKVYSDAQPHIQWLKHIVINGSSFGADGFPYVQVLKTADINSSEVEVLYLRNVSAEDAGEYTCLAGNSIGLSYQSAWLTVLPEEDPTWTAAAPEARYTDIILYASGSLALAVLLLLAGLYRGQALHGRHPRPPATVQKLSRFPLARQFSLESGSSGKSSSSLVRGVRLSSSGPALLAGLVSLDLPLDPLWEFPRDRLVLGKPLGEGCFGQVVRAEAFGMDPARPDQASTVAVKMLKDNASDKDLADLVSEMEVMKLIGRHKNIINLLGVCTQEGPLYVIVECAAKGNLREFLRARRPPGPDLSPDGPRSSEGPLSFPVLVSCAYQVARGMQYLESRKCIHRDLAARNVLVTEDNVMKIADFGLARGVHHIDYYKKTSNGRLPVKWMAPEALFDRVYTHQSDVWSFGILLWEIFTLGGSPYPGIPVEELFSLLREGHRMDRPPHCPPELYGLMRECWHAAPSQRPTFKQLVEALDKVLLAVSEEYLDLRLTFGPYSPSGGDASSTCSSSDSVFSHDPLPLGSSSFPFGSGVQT

Row | SMILES | inhibition [1] | inhibition [2] | inhibition [3] | inhibition [4] | inhibition [5] | inhibition [6] | inhibition [7] | inhibition [8] | inhibition [9] | inhibition [10] | inhibition [11] | inhibition [12] | inhibition [13] | inhibition [14] | inhibition [15] | inhibition [16] | inhibition [17] | inhibition [18] | inhibition [19] | inhibition [20]
1 | Cc1c2ccc(N(C)c3ccnc(Nc4cccc(S(N)(=O)=O)c4)n3)cc2nn1C | 26.4% | 26% | 64.7% | 52.8% | 94% | 2.48% | 15% | -0.8% | -3.19% | 3.74% | 16.1% | 14.9% | 62.8% | 0.81% | 11.5% | 9.33% | 9.79% | 8.28% | 12.5% | -1.01%
2 | O=C(O[C@H]1CN[C@H](C#Cc2cc3ncnc(Nc4ccc5c(ccn5Cc5cc(F)ccc5F)c4)c3s2)C1)N1CCOCC1 | 1.82% | 2.14% | 2.6% | 0.98% | -0.89% | 1.02% | 2.83% | -5.8% | -1.34% | 2.07% | 3.08% | 0.85% | 8.22% | 0.89% | 2.72% | 6% | 6.76% | 6.11% | 6.31% | 1.88%
3 | COC(=O)Nc1nc2cc(Oc3ccc(NC(=O)Nc4ccccc4)cc3)ccc2[nH]1 | -0.59% | 4.41% | 3.18% | 16.5% | 22.1% | 5.43% | 14.2% | -4.53% | -1.49% | 1.8% | 4.81% | 0.64% | 4.69% | 0.7% | 1.28% | 4.74% | 4.26% | 5.49% | 5% | -5.27%
4 | COc1cc(N2CCN(C(C)C)CC2)ccc1Nc1nc(Nc2cccc(F)c2C(=O)O)c2cc[nH]c2n1 | 3.72% | 4.76% | 4% | 1.38% | 1.96% | 0.4% | 10.3% | 0.23% | -2.8% | 2.73% | 3.99% | 1.69% | 8.64% | 2.69% | 7.8% | 6.1% | 7.89% | 6.27% | 7.5% | 1.76%
5 | Fc1cccc(COc2ccc(Nc3ncncc3C#Cc3ccccc3)cc2Cl)c1 | 0.25% | 5.41% | 2.24% | 1.51% | 1.02% | 2.67% | 5.4% | 4.26% | -1.45% | 2.1% | 9.44% | 4.11% | 3.65% | 2.29% | 1.11% | 6.77% | 4.45% | 6.66% | 5.53% | -0.3%
6 | CN1CCN(Cc2ccc(-c3cc4ncnc(Nc5ccc(OCc6cccc(F)c6)c(Cl)c5)c4s3)o2)CC1 | 0.2% and 1% | 5.67% and 10.9% | 30.3% and 30.1% | 0.35% and 1.57% | 3.76% and 1.58% | 3.12% and 0.52% | 1.99% and 2.76% | -3.92% and 0.13% | -7.87% and -0.75% | 2.09% and 4.83% | 12.4% and 17.4% | 14% and 15.7% | 58.6% and 60.3% | 1.12% and 6.43% | 7.67% and 11.7% | 4.33% and 8.54% | 5.51% and 9.42% | 3.61% and 9.64% | 4.75% and 9.2% | -0.28% and 16.3%
7 | N#Cc1cccc(Nc2ncc(-c3ccccc3)o2)c1 | 3.3% | 5.47% | 13.5% | 2.46% | 9.52% | 12% | 61.8% | 3.75% | -1.92% | 1.76% | 6.8% | 2.87% | 17.7% | 0.3% | 1.57% | 3.08% | 3.51% | 3.18% | 4.57% | -1.08%
8 | CNC(=O)c1ncccc1Nc1nc(Nc2cc3c(cc2OC)CCCN3C(=O)CN(C)C)nc2[nH]ccc12 | 0.76% | 1.73% | 7.26% | 0.02% | -0.67% | 3.6% | 4.13% | 1.41% | -1.39% | 4.43% | 5.61% | 0.73% | -1.63% | -0.5% | 2.99% | 4.31% | 4.44% | 5.35% | 9.32% | -1.22%
9 | NS(=O)(=O)c1ccc(N/N=C2\C(=O)Nc3ccc(C(=O)NCc4ccncc4)cc32)cc1 | 2.18% | 4.24% | 12.5% | 2.5% | 10.3% | 2.9% | 11.4% | 3.79% | 0.98% | 2.32% | 8.28% | 4.07% | 17.1% | 2.55% | 3.8% | 14.8% | 56.7% | 15.1% | 56.3% | 0.58%
10 | COc1cc(Nc2ncc(-c3ccccc3)o2)cc(OC)c1 | -0.29% | 5.71% | 30.2% | 4.69% | 18.8% | 71.8% | 90.5% | 5.63% | -1.72% | 2.81% | 8.91% | 5.8% | 39.5% | 2.8% | 1.02% | 7.08% | 6.68% | 5.31% | 3.47% | 0.47%

— ChEMBL document CHEMBL1961873, “Compounds: GSK PKIS; Assays: Nanosyn kinase panel” (2012)
